Assay [1] in a line: Quantitative High-Throughput drug screen in 47 multiple myeloma cell lines against the NCATS MIPE library collection: U266_ATCC cell viability assay (AID 1919864). Note: nearly all actives have a fitted effect of over 35% in size. The following applies: U266 myeloma viability, CellTiter-Glo ATP luminescence, 48 h; series mostly up to 45.8 µM. In outline:
(§1)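 Plated at 500 cells per well, myeloma lines received MIPE 4.0 compounds by pin tool. Following 48 h culture at 37 °C, CellTiter-Glo luminescence gave viability relative to DMSO and media-only controls.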

Assay [2] in a line: Quantitative High-Throughput drug screen in 47 multiple myeloma cell lines against the NCATS MIPE library collection: XG6_PLB cell viability assay (AID 1919865). Note: nearly all actives have a fitted effect of over 40% in size. Particulars: XG6 myeloma viability, CellTiter-Glo ATP luminescence, 48 h; series mostly up to 45.8 µM. An outline of the steps:
as §1

Assay [3] in a line: Quantitative High-Throughput drug screen in 47 multiple myeloma cell lines against the NCATS MIPE library collection: XG1_PLB cell viability assay (AID 1919866). Note: nearly all actives have a fitted effect of over 35% in size. The following applies: CellTiter-Glo ATP, 48 h; series mostly up to 45.8 µM. An outline of the steps: as §1
Assay [4] is described as follows: Quantitative High-Throughput drug screen in 47 multiple myeloma cell lines against the NCATS MIPE library collection: UTMC2_PLB cell viability assay (AID 1919868). Note: nearly all actives have a fitted effect of over 55% in size. Particulars: CellTiter-Glo ATP luminescence, 48 h; viability (% of DMSO control): at 45.8 µM (top of the series). An outline of the steps:
as §1

A short description of assay [5]: Quantitative High-Throughput drug screen in 47 multiple myeloma cell lines against the NCATS MIPE library collection: PE2_PLB cell viability assay (AID 1919869). Note: nearly all actives have a fitted effect of over 35% in size. The following applies: PE2_PLB myeloma cells viability, ATP luminescence, 48 h; series mostly up to 45.8 µM. An outline of the steps: as §1
Assay [6] is described as follows: Quantitative High-Throughput drug screen in 47 multiple myeloma cell lines against the NCATS MIPE library collection: PCM6_Riken cell viability assay (AID 1919870). Note: nearly all actives have a fitted effect of over 30% in size. Particulars: CellTiter-Glo ATP, 48 h; series mostly up to 45.8 µM. An outline of the steps:
as §1

A short description of assay [7]: Quantitative High-Throughput drug screen in 47 multiple myeloma cell lines against the NCATS MIPE library collection: RPMI8226_ATCC cell viability assay (AID 1919871). Note: nearly all actives have a fitted effect of over 30% in size. The following applies: RPMI8226 myeloma viability, CellTiter-Glo ATP luminescence, 48 h; series mostly up to 45.8 µM. An outline of the steps: as §1
Assay [8] is described as follows: Quantitative High-Throughput drug screen in 47 multiple myeloma cell lines against the NCATS MIPE library collection: VP6_DJ cell viability assay (AID 1919867). Note: nearly all actives have a fitted effect of over 40% in size. Particulars: ATP luminescence, 48 h; series mostly up to 45.8 µM. An outline of the steps:
as §1

A short description of assay [9]: Quantitative High-Throughput drug screen in 47 multiple myeloma cell lines against the NCATS MIPE library collection: KMS11_JCRBsus cell viability assay (AID 1919873). Note: nearly all actives have a fitted effect of over 50% in size. The following applies: KMS11 myeloma viability, CellTiter-Glo ATP luminescence, 48 h; series mostly up to 45.8 µM. In outline:
as §1

Assay [10] in a line: Quantitative High-Throughput drug screen in 47 multiple myeloma cell lines against the NCATS MIPE library collection: OPM2_DSMZ cell viability assay (AID 1919872). Note: nearly all actives have a fitted effect of over 30% in size. The following applies: OPM2 myeloma viability, CellTiter-Glo ATP luminescence, 48 h; series mostly up to 45.8 µM. In outline:
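CellTiter-Glo ATP luminescence gave viability after 48 h compound treatment at 37C of 500 multiple myeloma cells per well. Normalisation used DMSO-only wells as 100% and media-only wells as 0% viability; primary qHTS of approved and investigational drugs.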

A short description of assay [11]: Quantitative High-Throughput drug screen in 47 multiple myeloma cell lines against the NCATS MIPE library collection: KMS28BM_JCRB cell viability assay (AID 1919874). Note: nearly all actives have a fitted effect of over 35% in size. Particulars: CellTiter-Glo ATP, 48 h; series mostly up to 45.8 µM. An outline of the steps: as §1
Assay [12] in a line: Quantitative High-Throughput drug screen in 47 multiple myeloma cell lines against the NCATS MIPE library collection: SKMM1_PLB cell viability assay (AID 1919863). Note: nearly all actives have a fitted effect of over 35% in size. The following applies: SKMM1 myeloma viability, CellTiter-Glo ATP, 48 h; viability: stronger effect = lower value. An outline of the steps: as §1

Inconclusive results are not listed. Unmarked numbers belong to inactive results. Activity calls are given as the source filed them. Calls come from the whole dose curve; as a rule, active = well fitted cell-killing curve with a large enough effect; inconclusive = small, poorly fitted or top-dose-only effect, or effect the other way; inactive = no such curve, though single readings can be large or run the other way.

This passage reports Potency and viability results from PubChem BioAssay (NCATS).
Potency is the fitted concentration of half-maximal effect.

Regarding `CN(C)Cc1cccc(N=C(c2ccccc2)c2c(O)[nH]c3cc(C(=O)N(C)C)ccc23)c1`, the Potency in assay [1] was 18.7 µM (active); in assay [2] it was 18.7 µM (active); in assay [3], 16.6 µM (active); in assay [4], 16.6 µM (active); in [5] it was 20.9 µM (active); in assay [6], 10.5 µM (active). In addition, the Potency in assay [7] is 10.5 µM (active).

For the molecule `Clc1ccc(CCC(Cn2ccnc2)Sc2c(Cl)cccc2Cl)cc1` (configuration not stated), the Potency entry in assay [1] is “inactive”. The Potency in assay [2] is 23.5 µM (active); in assay [8], 26.4 µM (active); in [4], 18.7 µM (active); in assay [5] it was 20.9 µM (active); in [6], 18.7 µM (active); in [9], 20.9 µM (active).

`CC(=O)Oc1cc2c(s1)CCN(C(C(=O)C1CC1)c1ccccc1F)C2` (configuration not stated): the Potency in assay [1] was 8.33 µM (active); in assay [2], 2.64 µM (active); in assay [8], 1.32 µM (active); in assay [4], 2.96 µM (active); in assay [6] it was 1.48 µM (active).

For `CC(C)n1cnc2c(NCCCCCCNC(=O)OC(C)(C)C)nc(NCCO)nc21`, the Potency in assay [1] was 9.35 µM (active); in [2], 26.4 µM (active); in assay [3] it was 23.5 µM (active); in assay [6], 16.6 µM (active); in assay [7], 14.8 µM (active).

As to `Cc1ccc(Nc2cc(-c3cccc(N4C(=O)c5ccccc5C4=O)c3)ncn2)cc1NS(C)(=O)=O`, the Potency in assay [1] is 23.5 µM (active); in assay [2], 8.33 µM (active); in [3], 18.7 µM (active); in [4], 20.9 µM (active); in assay [5] it was 16.6 µM (active); in assay [6], 14.8 µM (active). Also, the values for the Potency in assay [10] and in [9] were 26.4 µM (active) and 20.9 µM (active), respectively. Besides, the Potency result in assay [7] is “inactive”.

For the molecule `CC1(C)S[C@H]2[C@H](NC(=O)[C@@H](N)c3ccc(O)cc3)C(=O)N2[C@@H]1C(=O)O`, the Potency was 11.8 µM (active) in [1]; 2.64 µM (active) in assay [2]; 1.32 µM (active) in assay [3]; 1.87 µM (active) in assay [6]; 18.7 µM (active) in [9]; 5.9 µM (active) in assay [11]. For the same molecule, the Potency result in assay [5] and in assay [10] was “inactive” each time.

Take `O=C1NC(=O)C(=Cc2ccc3c(c2)OC(F)(F)O3)S1`: the Potency result in [1], in assay [10], in assay [9] and in assay [11] was “inactive” throughout. Besides, the Potency in [2] was 1.66 µM (active); in assay [8], 14.8 µM (active); in assay [4], 23.5 µM (active); in assay [5], 20.9 µM (active); in [6], 4.18 µM (active).

With `C[C@H](NC(=O)c1sccc1OCc1ccc(Cl)cc1)c1ccccc1`, the Potency was 18.7 µM (active) in [12], 18.7 µM (active) in assay [5], 18.7 µM (active) in assay [10] and 7.43 µM (active) in assay [9].

Take `Cc1ccc(F)c(NC(=O)Nc2ccc(-c3cccc4[nH]nc(N)c34)cc2)c1`: the Potency is 16.6 µM (active) in [1]; 16.6 µM (active) in assay [2]; 16.6 µM (active) in assay [3]; 8.33 µM (active) in assay [4]; 23.5 µM (active) in assay [6]; 5.26 µM (active) in assay [9]. The Potency in assay [11] was 8.33 µM (active).

`NC[C@@H]1O[C@@H](O[C@H]2[C@@H](O)[C@H](O[C@@H]3[C@@H](O)[C@@H](N)C[C@H](N)[C@H]3O[C@H]3O[C@H](CN)[C@@H](O)[C@@H](O)[C@H]3N)O[C@H]2CO)[C@H](N)[C@@H](O)[C@@H]1O`: the Potency result in assay [1], in [2], in [3], in assay [4], in assay [5] and in assay [6] was “inactive” throughout. Besides, the Potency entry in assay [7], in [10], in assay [9] and in assay [11] was “inactive” throughout.

`COCCOc1nc(-c2ccc(Cl)c(Cl)c2)n(-c2ccc(NC(=O)CCl)cc2)n1`: the Potency in assay [1] is 26.4 µM (active); in [2], 14.8 µM (active); in [8] it was 20.9 µM (active); in assay [4], 20.9 µM (active); in [5], 18.7 µM (active); in [6] it was 16.6 µM (active). Moreover, the Potency was 20.9 µM (active) in [7] and 16.6 µM (active) in [11]. Moreover, the Potency result in [10] was “inactive”.

With `O=C(OCC#CCSc1nnc(-c2cccc3ccccc23)o1)c1cc2ccccc2s1`, the Potency result in assay [1], in assay [2], in assay [3], in assay [8], in assay [5] and in [10] was “inactive” in each case. The Potency result in assay [9] is “inactive”. The Potency in assay [11] is 3.32 µM (active).

`O=C1NC(=O)C(=Cc2ccc(-c3ccc(F)cc3)o2)S1`: the Potency result in assay [1], in [4], in assay [10], in [9] and in [11] was “inactive” throughout. Further, the Potency in assay [2] was 18.7 µM (active); in assay [8], 14.8 µM (active); in assay [5] it was 8.33 µM (active); in assay [6] it was 7.43 µM (active).

`CC(C)OC(=O)C(C)(C)Oc1ccc(C(=O)c2ccc(Cl)cc2)cc1`: the Potency in assay [1] is 11.8 µM (active); in assay [8] it was 26.4 µM (active); in [5], 20.9 µM (active); in assay [7], 18.7 µM (active). The Potency entry in assay [2], in assay [4] and in assay [11] was “inactive” in each case.

As for `Cc1ccc([C@@H]2O[C@H](CO)[C@@H](O)[C@H](O)[C@@H]2O)cc1Cc1ccc(-c2ccc(F)cc2)s1`, in assay [12], the viability was 118%. Besides, the Potency result in [4] and in assay [7] was “inactive” each time. Besides, the Potency in assay [5] was 18.7 µM (active); in [9] it was 23.5 µM (active).

With `CC(=O)O[C@]1(C(C)=O)CC[C@@H]2[C@@H]3C[C@H](C)C4=CC(=O)CC[C@]4(C)[C@H]3CC[C@@]21C`, the Potency in assay [1] is 20.9 µM (active); in assay [2], 23.5 µM (active); in assay [8] it was 14.8 µM (active); in assay [9], 20.9 µM (active). The Potency entry in assay [4] was “inactive”.

Turning to `CO[C@H]1C[C@@H]2CC[C@@H](C)[C@@](O)(O2)C(=O)C(=O)N2CCCC[C@@H]2C(=O)O[C@H]([C@H](C)C[C@@H]2CC[C@H](OCCO)[C@H](OC)C2)CC(=O)[C@H](C)C=C(C)[C@@H](O)[C@@H](OC)C(=O)[C@H](C)C[C@H](C)C=CC=CC=C1C`, the viability in assay [12] was 66.8%. Further, the Potency in [4] is 0.235 µM (active); in assay [5], 1.48 µM (active).

On to `Cc1nc(N)sc1-c1ccnc(Nc2ccc(N3CCOCC3)cc2)n1`, for which the Potency is 23.5 µM (active) in assay [1]; 4.69 µM (active) in assay [2]; 2.64 µM (active) in [3]; 0.59 µM (active) in assay [4]; 3.32 µM (active) in [5]; 6.62 µM (active) in assay [6]. Besides, the Potency is 11.8 µM (active) in assay [7], 11.8 µM (active) in [10], 7.43 µM (active) in [9] and 16.6 µM (active) in assay [11].
